Measurements: PubChem BioAssay (NCATS)
Records with an inconclusive call do not appear. Calls of active or inactive are those of the source. Unless noted, calls come from the whole dose curve; as a rule, active = well fitted curve in the direction sought with a large enough effect; inconclusive = small, poorly fitted or top-dose-only effect, or another doubt; inactive = no such curve, though single readings can be large; an effect the other way counts as inactive or inconclusive.

How the values were obtained:
[1] = system: Zika virus NS2B-NS3 protease (unlinked complex); test: Primary screen GU Rhodamine qHTS for Zika virus inhibitors: Unlinked NS2B-NS3 protease assay (AID 1347159); note: nearly all actives have a fitted effect of over 60% in size; note: potency is the fitted concentration of half-maximal effect; for activity change, negative = inhibition: % is set by controls: 0 for no effect and ±100 for the full control effect
Procedure, shortened: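 Unlinked NS2B/NS3, 25 nM; Rhod110 peptide, 1.5 microM; compounds, up to 114 microM. Reaction run 15 min at RT in 10 mM Tris-HCl pH 8.0, 0.01% Tween 20; kinetic fluorescence change fitted with a 4-parameter Hill model.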

[2] = Primary qHTS for inhibitors of nuclear receptor binding SET domain protein 2 (NSD2) in an isogenic RCH-ACV NSD2 p.E1099K mutant (9B) (AID 1645876); note: nearly all actives have a fitted effect of over 70% in size; note: potency is the fitted concentration of half-maximal effect
[3] = Primary qHTS for inhibitors of nuclear receptor binding SET domain protein 2 (NSD2) in an RCH-ACV wild type WT cells (2C) (AID 1645877); note: nearly all actives have a fitted effect of over 70% in size; note: potency is the fitted concentration of half-maximal effect
CRL-7250 [4] = test: Cytotoxic Profiling of Annotated Libraries Using Quantitative High-Throughput Screening (AID 1296008); conditions: Five cell lines viability, CellTiter-Glo ATP luminescence, 48-72 h; max response: stronger effect = lower value; note: nearly all actives have a fitted effect of over 60% in size; note: potency is the fitted concentration of half-maximal effect; for max response: % is set by controls: 0 for no effect and ±100 for the full control effect
Procedure, shortened: (§1)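 Compounds were pin-transferred onto cells and incubated 48 or 72 hr at 37 degree Celsius, 95% humidity. CellTiter-Glo was added, plates sat 10 min at room temperature, then ATP-coupled luminescence was imaged as the viability read-out.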

KB-3-1 = test: as above; conditions: Five cell lines viability, CellTiter-Glo ATP luminescence, 48-72 h; max response: stronger effect = lower value
Procedure, shortened: as §1

HeLa = test: Primary qHTS to identify gynecologic anti-cancer compounds using libraries of approved drugs and bioactive compounds (AID 1345084); conditions: Gynecologic cancer cell panel viability, ATPlite luminescence, 48 h; series mostly up to 57.5 µM; note: nearly all actives have a fitted effect of over 55% in size; note: potency is the fitted concentration of half-maximal effect
Procedure, shortened: (§2)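 Cytotoxicity screen measuring ATP content by luciferase luminescence. Each compound is applied at five concentrations for 48 h at 37 C with 5% CO2.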

SKOV3 = test: as above; conditions: Gynecologic cancer cell panel viability, ATPlite luminescence, 48 h; series mostly up to 57.5 µM
Procedure, shortened: as §2

HEK293 = test: Cytotoxic Profiling of Annotated Libraries Using Quantitative High-Throughput Screening (AID 1296008); conditions: Five cell lines viability, CellTiter-Glo ATP luminescence, 48-72 h; max response: stronger effect = lower value; note: nearly all actives have a fitted effect of over 60% in size; note: potency is the fitted concentration of half-maximal effect; for max response: % is set by controls: 0 for no effect and ±100 for the full control effect
Procedure, shortened: as §1

[5] = P-glycoprotein substrates identified in KB-8-5-11 adenocarcinoma cell line, qHTS therapeutic library screen (AID 1346987); note: nearly all actives have a fitted effect of over 65% in size; note: potency is the fitted concentration of half-maximal effect
Procedure, shortened: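 Luminescence from CellTiter-Glo, read 5 min after addition, quantified survival of KB-8-5-11 (P-gp-overexpressing) cells exposed to compounds for 72 h. AC50 was derived from concentration-response curves.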

HACAT = test: qHTS assay to identify novel small-molecules to repurpose for Merkel cell carcinoma treatment (AID 1296009); conditions: MCC and control cell lines, CellTiter-Glo viability, 72 h; at 44.8 µM (top of the series) unless noted; note: nearly all actives have a fitted effect of over 60% in size
Procedure, shortened: (§3)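 Viability readout: ATP luminescence (CellTiter-Glo) after 72 hr drug exposure at 37 degree celsius. Dose-response format was 8 points for NPC and 11 points for MIPE; data normalized to in-plate controls.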

[6] = molecular target: Cytochrome P450 2C9 (Homo sapiens) (UniProt P11712); test: Cytochrome P450 family 2 subfamily C member 9 (CYP2C9) small molecule antagonists: luciferase biochemical (cell-free) qHTS assay (AID 1645842; active = well fitted curve in the direction sought with a large enough effect in the repeat runs; an effect the other way counts as inactive or inconclusive; note: nearly all actives have a fitted effect of over 55% in size; note: potency is the fitted concentration of half-maximal effect; for activity change, negative = inhibition: % is set by controls: 0 for no effect and ±100 for the full control effect)
Cytochrome P450 2C9 (Homo sapiens), sequence (P11712 whole entry, looked up): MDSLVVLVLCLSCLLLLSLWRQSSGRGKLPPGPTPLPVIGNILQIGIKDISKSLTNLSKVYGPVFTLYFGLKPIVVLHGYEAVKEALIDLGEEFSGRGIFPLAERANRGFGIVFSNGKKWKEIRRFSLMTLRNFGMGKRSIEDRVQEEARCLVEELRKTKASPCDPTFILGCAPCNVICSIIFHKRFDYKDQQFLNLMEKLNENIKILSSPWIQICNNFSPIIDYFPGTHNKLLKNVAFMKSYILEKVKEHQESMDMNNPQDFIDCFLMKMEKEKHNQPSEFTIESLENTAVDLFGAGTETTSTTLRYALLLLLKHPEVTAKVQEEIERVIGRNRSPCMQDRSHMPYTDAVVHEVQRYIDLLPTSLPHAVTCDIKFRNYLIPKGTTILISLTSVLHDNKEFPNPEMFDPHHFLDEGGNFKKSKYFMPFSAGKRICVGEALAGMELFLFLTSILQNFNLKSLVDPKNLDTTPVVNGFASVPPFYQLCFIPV
Procedure, shortened: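 P450-Glo CYP2C9 system: proluciferin substrate with enzyme in mix containing 0.4% BSA, 10 min at room temperature, then NADPH regeneration solution added and incubated 1 h at 37C. Detection reagent stopped reaction; luminescence read after 20 min as RLU.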

[7] = molecular target: Catechol O-methyltransferase (Homo sapiens) (UniProt P21964); test: Confirmatory Screen for Target Class Profiling of Small Molecule Inhibitors of Methyltransferases (AID 1745852; calls by dose curve; note: potency is the fitted concentration of half-maximal effect); conditions: MTase-Glo luminescence, SAH detection, recombinant enzyme; measured here: COMT max response; stronger effect = lower value
Catechol O-methyltransferase (Homo sapiens), sequence (P21964 whole entry, looked up): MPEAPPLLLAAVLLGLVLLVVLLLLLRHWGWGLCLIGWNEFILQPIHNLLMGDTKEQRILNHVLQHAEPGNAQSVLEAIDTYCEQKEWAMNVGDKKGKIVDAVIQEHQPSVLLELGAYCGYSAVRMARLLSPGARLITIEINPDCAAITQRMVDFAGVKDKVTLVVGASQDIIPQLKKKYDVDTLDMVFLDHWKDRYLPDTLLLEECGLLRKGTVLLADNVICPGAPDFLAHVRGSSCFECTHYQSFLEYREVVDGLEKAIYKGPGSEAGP

[8] = molecular target: Guanidinoacetate N-methyltransferase (Homo sapiens) (UniProt Q14353); test: as above; conditions: activity change, negative = inhibition: at 57.3 µM (top of the series) unless noted
[9] = molecular target: Nicotinamide N-methyltransferase (Homo sapiens) (UniProt P40261); test: as above; conditions: MTase-Glo luminescence, SAH detection, recombinant enzyme; measured here: NNMT max response; stronger effect = lower value
Nicotinamide N-methyltransferase (Homo sapiens), sequence (P40261 whole entry, looked up): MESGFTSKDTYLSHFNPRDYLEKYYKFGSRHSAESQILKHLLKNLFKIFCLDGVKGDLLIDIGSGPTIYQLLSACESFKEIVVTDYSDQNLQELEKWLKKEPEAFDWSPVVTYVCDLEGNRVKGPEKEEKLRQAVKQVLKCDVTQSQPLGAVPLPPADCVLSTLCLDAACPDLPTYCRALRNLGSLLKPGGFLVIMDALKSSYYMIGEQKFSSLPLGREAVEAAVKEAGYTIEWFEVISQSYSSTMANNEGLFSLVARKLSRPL

[10] = molecular target: Phenylethanolamine N-methyltransferase (Homo sapiens) (UniProt P11086); test: as above; conditions: MTase-Glo luminescence, SAH detection, recombinant enzyme; measured here: PNMT max response; stronger effect = lower value
Phenylethanolamine N-methyltransferase (Homo sapiens), sequence (P11086 whole entry, looked up): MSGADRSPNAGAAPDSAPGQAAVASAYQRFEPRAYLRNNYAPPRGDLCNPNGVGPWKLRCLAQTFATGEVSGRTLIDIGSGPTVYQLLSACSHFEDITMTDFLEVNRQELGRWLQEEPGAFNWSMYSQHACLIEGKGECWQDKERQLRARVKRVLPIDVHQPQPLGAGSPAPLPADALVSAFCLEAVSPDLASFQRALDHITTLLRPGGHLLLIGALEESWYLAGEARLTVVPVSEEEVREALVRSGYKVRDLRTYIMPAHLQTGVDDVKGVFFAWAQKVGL

CRL-7250 [11] = test: qHTS assay to identify novel small-molecules to repurpose for Merkel cell carcinoma treatment (AID 1296009); conditions: MCC and control cell lines, CellTiter-Glo viability, 72 h; series mostly up to 92 µM; note: nearly all actives have a fitted effect of over 60% in size
Procedure, shortened: as §3

NIH3T3 = test: as above; conditions: MCC and control cell lines, CellTiter-Glo viability, 72 h; at 44.8 µM (top of the series) unless noted
Procedure, shortened: as §3

[12] = qHTS drug screen for cell cycle checkpoint inhibitors in PARPi-resistant BRCA-mutant ovarian cancer cell lines. (AID 1963452; calls by dose curve); conditions: PEO1/OlaR viability, CellTiter-Glo luminescence, 96 h, stronger effect = lower value
Procedure, shortened: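 PEO1, PEO4 and PEO1/OlaR ovarian cancer cells, 600 per well, exposed 96 h at 37C to a dilution series. Viability read by CellTiter-Glo luminescence, normalized to DMSO and empty wells; activity summarized as Z-AUC.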

[13] = molecular target: Cytochrome P450 2D6 (Homo sapiens) (UniProt P10635); test: Cytochrome P450 family 2 subfamily D member 6 (CYP2D6) small molecule antagonists: luciferase biochemical (cell-free) qHTS assay (AID 1645840; active = well fitted curve in the direction sought with a large enough effect in the repeat runs; an effect the other way counts as inactive or inconclusive; note: potency is the fitted concentration of half-maximal effect; nearly all actives have a fitted effect of over 55% in size)
Cytochrome P450 2D6 (Homo sapiens), sequence (P10635 whole entry, looked up): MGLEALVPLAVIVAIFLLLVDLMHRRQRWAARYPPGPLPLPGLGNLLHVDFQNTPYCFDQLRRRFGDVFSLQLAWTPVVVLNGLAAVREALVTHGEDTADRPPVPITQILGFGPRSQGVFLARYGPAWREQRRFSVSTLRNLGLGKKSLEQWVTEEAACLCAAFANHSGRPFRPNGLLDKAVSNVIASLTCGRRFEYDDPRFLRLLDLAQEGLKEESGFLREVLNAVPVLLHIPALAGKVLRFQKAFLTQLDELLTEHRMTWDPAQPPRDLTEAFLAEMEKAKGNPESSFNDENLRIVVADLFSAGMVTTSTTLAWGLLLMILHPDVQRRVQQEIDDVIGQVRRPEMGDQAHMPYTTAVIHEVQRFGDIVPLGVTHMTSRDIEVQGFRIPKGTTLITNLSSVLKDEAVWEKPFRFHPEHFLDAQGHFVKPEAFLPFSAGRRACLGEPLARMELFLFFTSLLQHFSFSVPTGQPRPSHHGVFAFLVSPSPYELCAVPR
Procedure, shortened: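 P450-Glo CYP2D6 system: proluciferin substrate converted by enzyme to luciferin, read by luminescence proportional to activity. Enzyme-substrate mix with compound 10 min at room temperature, then NADPH regeneration 1 h before detection reagent.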

COc1ccc(CCNCc2ccc(OC)c3ccccc23)cc1
Potency [1]: inactive
Potency [2]: 14.5 µM (active)
Potency [3]: 16.3 µM (active)
max response (CRL-7250 [4]): -2.06% (inactive)
max response (KB-3-1): -13.8% (inactive)
Potency (HeLa): inactive
Potency (SKOV3): inactive

Cc1ccccc1C1=CCN(C)CC1
Potency [1]: inactive
Potency [2]: inactive
Potency [3]: inactive
max response (HEK293): -19.5% (inactive)
max response (KB-3-1): 6.53% (inactive)

CC/C=C/C=C/C1(C)OC(OC)=C(C(=O)C2C(C)C(=O)c3cc(OC)c(O)c(O)c3C2(C)O)C1=O (stereo unspecified)
Potency [1]: 6.31 µM (active)
Potency [3]: 7.09 µM (active)
max response (CRL-7250 [4]): -16.8% (inactive)
Potency (HeLa): inactive

CO/C1=C\C(C)=C\[C@@H](C)[C@@H](O)[C@@H](C)C/C(C)=C/C=C/[C@H](OC)[C@@H]([C@@H](C)[C@@H](O)[C@H](C)[C@@]2(O)C[C@@H](O)[C@H](C)[C@@H](C(C)C)O2)OC1=O
Potency [5]: 0.109 µM (active)
Potency [1]: inactive
Potency [2]: 0.0483 µM (active)
Potency [3]: 0.0305 µM (active)
Potency (CRL-7250 [4]): 0.0862 µM (active)
Potency (KB-3-1): 0.0611 µM (active)
Potency (HeLa): 0.126 µM (active)

C=C1C(=O)O[C@@H]2[C@H]3C(=C)[C@@H](O)C[C@H]3C(=C)C[C@@H](O)[C@@H]12
Potency [5]: inactive
Potency [2]: 16.3 µM (active)
Potency [3]: 6.49 µM (active)
max response (CRL-7250 [4]): -8.41% (inactive)
max response (KB-3-1): 6.92% (inactive)
Potency (SKOV3): inactive

C/C=C(\C)C(O)C(C)/C=C(C)/C=C/C/C(C)=C/Cc1nc(OC)c(OC)c(O[C@@H]2O[C@@H](C)[C@H](O)[C@@H](O)[C@H]2O)c1C (stereo partly specified)
Potency [5]: inactive
Potency [1]: inactive
Potency [2]: 3.55 µM (active)
Potency [3]: 3.99 µM (active)
Potency (CRL-7250 [4]): 0.796 µM (active)
outcome (HACAT): inactive [at 17.4 µM]
Potency (HeLa): inactive
Potency (SKOV3): 3.16 µM (active)

CC(=O)NCCCOc1ccc(C(=O)N2CCC(N3C(=O)CCc4ccccc43)CC2)cc1
Potency [5]: inactive
Potency [1]: inactive
Potency [6]: inactive
max response (CRL-7250 [4]): 0.176% (inactive)
max response (KB-3-1): 5.83% (inactive)
Potency (HeLa): inactive
Potency (SKOV3): inactive

C[C@H]1CCC[C@H](O)CCC/C=C/c2cc(O)cc(O)c2C(=O)O1
Potency [2]: 14.5 µM (active)
Potency [3]: 14.5 µM (active)
activity [7]: -96.3%
Potency [8]: 3.41 µM (active)
activity [9]: -89%
activity [10]: -98.1%
outcome (CRL-7250 [4]): inactive
Potency (CRL-7250 [11]): inactive
outcome (NIH3T3): inactive
Potency (SKOV3): inactive

C[C@H](Nc1ncnc2nc[nH]c12)c1nc2ccc(F)cc2c(=O)n1-c1ccccc1
Potency [1]: inactive
Potency [6]: 12 µM (active)
Z-AUC [12]: 0.252 (inactive)
Z-AUC ([12]; measured here: PEO1 parental Z-AUC): 0.609
Z-AUC ([12]; measured here: PEO4 Z-AUC): 0.915
max response (CRL-7250 [4]): -36.2% (inactive)
max response (KB-3-1): -3.18% (inactive)
Potency (HeLa): inactive
Potency (SKOV3): inactive

Cc1[nH]c2ccc(Cl)cc2c1CCN(C)C
Potency [5]: inactive
Potency [1]: inactive
Potency [13]: 3.38 µM (active)
Potency [6]: inactive
Potency [2]: inactive
activity [7]: -4.16%
activity change, negative = inhibition [8]: -1.82%
activity [9]: -4.68%
activity [10]: -3.11%
max response (CRL-7250 [4]): -0.626% (inactive)
max response (KB-3-1): 3.8% (inactive)
outcome (NIH3T3): inactive
Potency (HeLa): inactive
